FLuc modulator: inhibits or activates purified firefly luciferase, miR-21 counter-screen; actives 6.9% (n = 360,000); AID 588342; P08659; purified FLuc, Km substrates, luminescence inhibition; Potency, µM (doses to about 57.5 µM), hits mostly inhibitors; also: nearly all actives have a fitted effect of over 55% in size
Target sequence (P08659 whole entry, looked up): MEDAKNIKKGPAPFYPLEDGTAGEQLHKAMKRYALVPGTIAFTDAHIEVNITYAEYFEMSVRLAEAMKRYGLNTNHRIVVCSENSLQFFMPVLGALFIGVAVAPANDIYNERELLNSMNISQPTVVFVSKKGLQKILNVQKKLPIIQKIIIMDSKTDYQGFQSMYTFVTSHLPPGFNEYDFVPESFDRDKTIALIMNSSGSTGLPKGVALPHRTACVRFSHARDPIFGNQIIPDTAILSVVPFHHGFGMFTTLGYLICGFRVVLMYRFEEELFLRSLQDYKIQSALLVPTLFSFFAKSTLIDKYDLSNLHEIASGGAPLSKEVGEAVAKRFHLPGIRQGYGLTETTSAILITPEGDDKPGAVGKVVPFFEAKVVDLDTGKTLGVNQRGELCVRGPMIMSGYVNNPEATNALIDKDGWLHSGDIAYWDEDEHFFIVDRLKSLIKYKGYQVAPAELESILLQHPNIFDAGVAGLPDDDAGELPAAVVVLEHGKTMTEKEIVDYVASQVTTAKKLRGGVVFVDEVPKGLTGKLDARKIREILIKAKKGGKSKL
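Purified P. pyralis luciferase, 10 nM final, with Km-level 10 uM D-luciferin and 10 uM ATP in 50 mM Tris acetate pH 7.5, 10 mM Mg acetate, 0.01% Tween-20, 0.05% BSA; 6-point qHTS titration about 60 µM downward; luminescence read.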
NPC1 promoter act: NPC1 promoter activation | Huh7 NPC1 promoter luciferase reporter, 24 h | Potency, µM (top dose mostly 9.22 µM), hits mostly activators | actives 2.4% (n = 320,000) | AID 485313; also: nearly all actives have a fitted effect of over 60% in size
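Luciferase expression driven by the NPC1 promoter was measured in stably transfected Huh7 cells after a 24 h compound incubation, using a luciferase reagent and a luminescence read.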
ELG1 genotoxic: genotoxicity induction in ELG1-luciferase HEK293T cells; HEK293T ELG1-luciferase reporter, luminescence, 16 h; Potency, µM (top dose mostly 46 µM), hits mostly activators; actives 1.3% (n = 330,000); AID 504466; also: nearly all actives have a fitted effect of over 60% in size
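Cells (2,000/well) expressing the ELG1-luciferase fusion are dosed by pin tool and kept 16 hr at 37 °C, 5% CO2. Signal comes from ONE-Glo luciferase reagent after 30 min at room temperature.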
SMN2 splice up: enhancers of SMN2 splice variant expression; HEK293 SMN2-luciferase splicing reporter, luminescence, 30-36 h; actives 2.8% (n = 210,000); Potency, µM (doses to about 46.1 µM), hits mostly activators; AID 1458; also: nearly all actives have a fitted effect of over 55% in size
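HEK293 cells carry an SMN2 minigene-luciferase reporter in which exon 7 inclusion puts luciferase in frame. Cells were seeded at 2000 cells/well, attached for 10-12 hours, then exposed to compounds for 30-36 hours at 37C before ONE-Glo luminescence.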
ELG1 DNA repair: inhibitors of ELG1-dependent DNA repair in HEK293T cells; HEK293T ELG1-luciferase reporter, luminescence, 16 h; DNA damage induced by 5-fluorouridine; Potency, µM (titrated, usually from 46.1 µM), hits mostly inhibitors; actives 2.3% (n = 330,000); AID 504467; also: nearly all actives have a fitted effect of over 55% in size
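HEK293T cells expressing luciferase-tagged ELG1 (2,000/well) received 5-Fluorouridine plus compound or DMSO for 16 hr at 37 °C. Luciferase was read by ONE-Glo luminescence after 30 min at room temperature.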
Rab9 promoter act: activates the Rab9 promoter; Huh7 Rab9 promoter-luciferase reporter, luminescence, 24 h; Potency, µM (titrated, usually from 9.22 µM), hits mostly activators; actives 2.8% (n = 320,000); AID 485297; also: nearly all actives have a fitted effect of over 60% in size
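Luciferase signal after 10 min detection reagent at ambient indicates Rab9 promoter upregulation; stably transfected Huh7 cells were treated 24 h with compound in DMSO at 37 °C, 5% CO2.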
Numbers stand for hits; - = inactive; ? = inconclusive; . = no result given; [ ] = another dose, or the depositor's remark. In the library only some 9.3% were active in any assay of this set; here they are far more common. Calls follow the shape of the dose curve; as a rule, active = well fitted curve in the direction sought with a large enough effect; inconclusive = small, poorly fitted or top-dose-only effect, or another doubt; inactive = no such curve, though single readings can be large; an effect the other way counts as inactive or inconclusive.

SMILES	FLuc modulator	NPC1 promoter act	ELG1 genotoxic	SMN2 splice up	ELG1 DNA repair	Rab9 promoter act
O=C(Nc1n[nH]c(=S)s1)c1ccc2ccccc2c1	27µM	1.1µM	?	.	?	0.79µM
CCC(C)C(=O)OC1CC(C)C=C2C=CC(C)C(CCC3CC(O)CC(=O)O3)C21 (stereo unspecified)	.	.	.	-	.	.
CCN(CC)S(=O)(=O)c1ccc(NS(=O)(=O)c2cccs2)cc1	-	-	-	-	-	-
Cc1ccc(-c2cc(C(=O)N3CCCC3)no2)cc1	0.76µM	?	0.23µM	0.89µM	?	?
Clc1ccccc1/C=N/N1CCN(Cc2ccccc2)CC1	?	-	-	.	-	-
O=c1c2ccccc2c(/C=N/c2nnc(Cc3ccccc3)s2)c(O)n1-c1ccc(Cl)cn1	1.9µM	-	-	-	-	-
CNC(=O)CSc1nnc(-c2ccco2)n1-c1ccc(C)cc1	-	-	-	-	-	-
Cc1ccc(-c2noc(-c3ccccc3Br)n2)cc1	0.67µM	0.79µM	?	13µM	?	2.8µM
COc1cccc(C(=O)Oc2ccc(/C=N/Nc3ccc(C(=O)O)cc3)cc2OC)c1	24µM	0.45µM	?	.	?	?
COc1cc2nc(Nc3cccc(C)c3)nc(N)c2cc1OC	5.4µM	.	.	-	.	.
COC(=O)c1ccc(NC(=O)Cc2ccc(F)cc2)cc1	?	-	-	-	-	-
Cc1cc(OCc2cc(C(=O)N(C)CCc3cnn(C)c3)no2)cc(C)c1Cl	8.5µM	2.8µM	?	.	?	3.2µM
Nc1ccc(-c2cc(N)n(-c3ccccc3)n2)cc1	?	-	-	?	-	?
Cn1ncc([N+](=O)[O-])c1C(=O)Nc1ccc2c(c1)OCCO2	?	-	-	-	?	-
CCN(c1ccccc1)S(=O)(=O)c1nnc(NC(=O)C2CCCCC2)s1	2.7µM	.	.	.	.	.
O=C(Nc1ccc(N2CCOCC2)cc1)c1cc2c(s1)CCCCC2	19µM	-	-	-	-	-
Cc1nn(Cc2ccc(F)cc2)c(Cl)c1/C=N/NC(=O)c1ccccc1	?	-	-	-	-	-
N#C/C(=C\Nc1ccc2c(c1)OCCO2)c1nc(-c2ccccc2)cs1	-	-	?	-	-	-
O=C(c1ccc(CS(=O)Cc2ccc(Cl)cc2)o1)N1CCN(c2ccc(F)cc2)CC1 (stereo unspecified)	-	-	-	.	23.1µM	-
O=C(Nc1nc2cc3c(cc2s1)OCCO3)C1=COCCO1	0.054µM	-	?	.	?	-
COc1cc(C(=O)Nc2nc(-c3cccs3)cs2)cc(OC)c1OC	-	-	-	?	13µM	-
O=C(O)c1cccc(N/N=C/c2cc(Br)cc(Br)c2O)c1	24µM	?	?	-[1.84 µM]	?	2.8µM
Cc1nn(CCCC(=O)NCc2ccc(OC(C)C)cc2)c(=O)c2c1sc1ccccc12	-	.	.	.	.	.
COc1cccc2cc(-c3nnc(Nc4ccccc4C)s3)c(=O)oc12	0.34µM	.	.	.	.	.
CCOC(=O)CSc1nc(N)c(C#N)c(-c2ccc(OC)cc2)c1C#N	-	-	-	.	-	-
SMILES	FLuc modulator	NPC1 promoter act	ELG1 genotoxic	SMN2 splice up	ELG1 DNA repair	Rab9 promoter act
COCCn1c(SCC(=O)Nc2ccc(Cl)c(S(=O)(=O)N(C)C)c2)nc2ccccc21	-	-	-	-	18.4µM	-
COc1ccc(-c2nc3ccc(C)cn3c2NCc2ccc3c(c2)OCO3)cc1	13µM	-	-	-	?	?
CCc1ccc(NC(=O)C2=CC=CN3CCS(=O)(=O)N=C23)cc1	15µM	-	-	.	?	-
CCN(CC)S(=O)(=O)c1ccc(C(=O)Nc2cc(C)cc(C)c2)cc1	-	-	-	-	-	-
COc1ccc(C(CC(=O)c2ccccc2)S(=O)(=O)c2ccc(C)cc2)cc1 (stereo unspecified)	0.757µM	2.24µM	?	?	?	3.98µM
Cc1cccc(-c2nc(C#N)c(NCC3CCCO3)o2)c1 (stereo unspecified)	12µM	2.8µM	?	.	?	2.5µM
CC(=O)Nc1ccc(S(=O)(=O)NCc2ccc(C)cc2)cc1	-	-	-	-	-	-
N#Cc1cc2c(nc1SCC(=O)Nc1sc3c(c1C#N)CCC3)CCCCCC2	-	-	-	-	?	-
CCc1ccccc1NC(=O)CCC(=O)N1CCSc2ccccc21	-	-	-	.	-	-
CC1CCCN(CCCNC(=O)c2cc3c(Cl)nc4ccccc4c3s2)C1 (stereo unspecified)	-	-	-	-	?	-
O=C(CN1C(=O)NC2(CCCCCC2)C1=O)c1ccc(F)cc1	-	-	-	.	?	-
C/C(=N/NC(=O)CNC(=O)c1cccs1)c1ccco1	-	-	-	.	-	-
CCOC(=O)C1(Cc2ccccc2Cl)CCN(C(=O)c2cnccn2)CC1	15µM	?	?	.	?	2.8µM
COc1ccc(NC(=O)c2ccc(C)cc2Cl)c([N+](=O)[O-])c1	6µM	?	?	-	?	?
Cc1ccccc1/C=C1\OC(=O)c2ccccc21	?	-	-	-	-	-
CCn1nc(C)cc1C(=O)N1CCc2c([nH]c3ccccc23)C1c1cc(F)ccc1F (stereo unspecified)	21.3µM	?	?	.	?	?

Screening data (PubChem BioAssay)
